Reference: PubChem BioAssay AID1159580 (chemical genetic matrix, 2015)
The campaign covered roughly 5,500 compounds. About 2,000 (36%) were called active. Not shown: some 18% with an inconclusive outcome. Cut-off read from the data, not from the text of the source: active = normalized growth mostly below about 0.91 (no sharp cut-off); inconclusive = no clear call, values can overlap the other calls; inactive = mostly above about 0.92. Some of the results follow.

Experiment: chemical genetic growth profiling, strain panel (AID 1159580);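 note: tested at 20 µM; growth read once vehicle control cultures reached saturation at 30 °C; 1 = growth at the plate median or of vehicle wells; lower values mean less growth of the strain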
Settings: S. cerevisiae deletion strains, growth OD
[1] = locus YAR019C, strain CDC15, stronger effect = lower value
[2] = locus YBL105C, strain PKC1, stronger effect = lower value
[3] = locus YBR135W, strain CKS1, stronger effect = lower value
[4] = locus YBR136W, strain MEC1, stronger effect = lower value
[5] = locus YBR160W, strain CDC28, stronger effect = lower value
[6] = locus YDL017W, strain CDC7, stronger effect = lower value
[7] = locus YDL028C, strain MPS1, stronger effect = lower value
[8] = locus YDL101C, strain DUN1, stronger effect = lower value
[9] = locus YDL108W, strain KIN28, stronger effect = lower value
[10] = locus YDL132W, strain cdc53, stronger effect = lower value
[11] = locus YDL214C, strain PRR2, stronger effect = lower value
[12] = locus YDR052C, strain DBF4, stronger effect = lower value
[13] = locus YDR054C, strain cdc34, stronger effect = lower value
[14] = locus YDR226W, strain ADK1, stronger effect = lower value
[15] = locus YDR477W, strain SNF1, stronger effect = lower value
[16] = locus YER123W, strain YCK3, stronger effect = lower value
[17] = locus YER133W, strain GLC7, stronger effect = lower value
[18] = locus YFL009W, strain cdc4, stronger effect = lower value
[19] = locus YFL029C, strain CAK1, stronger effect = lower value
[20] = locus YFR003C, strain YPI1, stronger effect = lower value
[21] = locus YFR019W, strain FAB1, stronger effect = lower value
[22] = locus YFR028C, strain CDC14, stronger effect = lower value
[23] = locus YGR040W, strain KSS1, stronger effect = lower value
[24] = locus YGR052W, strain FMP48, stronger effect = lower value
[25] = locus YGR092W, strain DBF2, stronger effect = lower value
[26] = locus YHR030C, strain SLT2, stronger effect = lower value
[27] = locus YHR079C, strain IRE1, stronger effect = lower value
[28] = locus YHR082C, strain KSP1, stronger effect = lower value
[29] = locus YHR205W, strain SCH9, stronger effect = lower value
[30] = locus YIL147C, strain SLN1, stronger effect = lower value
[31] = locus YJL095W, strain BCK1, stronger effect = lower value
[32] = locus YJL128C, strain PBS2, stronger effect = lower value
[33] = locus YJL157C, strain FAR1, stronger effect = lower value
[34] = locus YJR016C, strain ILV3, stronger effect = lower value
[35] = locus YJR066W, strain TOR1 (second series), stronger effect = lower value
[36] = locus YJR066W, strain TOR1, stronger effect = lower value
[37] = locus YKL048C, strain ELM1, stronger effect = lower value
[38] = locus YKL067W, strain YNK1, stronger effect = lower value
[39] = locus YKL101W, strain HSL1, stronger effect = lower value
[40] = locus YKL193C, strain SDS22, stronger effect = lower value
[41] = locus YKL203C, strain TOR2, stronger effect = lower value
[42] = locus YLR113W, strain HOG1, stronger effect = lower value
[43] = locus YLR133W, strain CKI1, stronger effect = lower value
[44] = locus YLR403W, strain SFP1, stronger effect = lower value
[45] = locus YML070W, strain DAK1, stronger effect = lower value
[46] = locus YMR001C, strain CDC5, stronger effect = lower value
[47] = locus YMR205C, strain PFK2 (second series), stronger effect = lower value
[48] = locus YMR277W, strain FCP1, stronger effect = lower value
[49] = locus YNL006W, strain LST8, stronger effect = lower value
[50] = locus YNL020C, strain ARK1, stronger effect = lower value
[51] = locus YNL161W, strain CBK1, stronger effect = lower value
[52] = locus YNL183C, strain NPR1, stronger effect = lower value
[53] = locus YNL207W, strain RIO2, stronger effect = lower value
[54] = locus YNL222W, strain SSU72, stronger effect = lower value
[55] = locus YNL307C, strain MCK1 (second series), stronger effect = lower value
[56] = locus YOL078W, strain AVO1, stronger effect = lower value
[57] = locus YOL136C, strain PFK27, stronger effect = lower value
[58] = locus YOR061W, strain CKA2, stronger effect = lower value
[59] = locus YOR119C, strain RIO1, stronger effect = lower value
[60] = locus YOR231W, strain MKK1, stronger effect = lower value
[61] = locus YOR329C, strain SCD5, stronger effect = lower value
[62] = locus YPL031C, strain PHO85, stronger effect = lower value
[63] = locus YPL153C, strain RAD53, stronger effect = lower value
[64] = locus YPL204W, strain HRR25, stronger effect = lower value
[65] = locus YPL209C, strain IPL1, stronger effect = lower value
[66] = locus YPL256C, strain CLN2, stronger effect = lower value
[67] = locus YPR025C, strain CCL1, stronger effect = lower value
[68] = locus YPR106W, strain ISR1, stronger effect = lower value
[69] = locus YPR111W, strain DBF20, stronger effect = lower value
[70] = strain NNK1, stronger effect = lower value
[71] = strain TSCII, stronger effect = lower value

Measured: normalized growth

CCCc1c(C(=O)NC2Cc3ccccc3C2)cnn1-c1ccccc1
inactive: [1] 0.986 | [2] 0.99 | [3] 0.996 | [4] 0.99 | [5] 0.99 | [6] 0.999 | [7] 0.993 | [8] 0.993 | [9] 0.997 | [10] 0.99 | [11] 0.976 | [12] 0.998 | [13] 0.983 | [14] 0.991 | [15] 0.964 | [16] 0.979 | [17] 0.965 | [18] 0.986 | [19] 0.988 | [20] 0.995 | [21] 0.974 | [22] 0.986 | [23] 0.96 | [24] 1.05 | [25] 1.01 | [26] 0.97 | [27] 1 | [28] 1.04 | [29] 0.991 | [30] 0.994 | [31] 0.991 | [32] 0.979 | [33] 0.969 | [34] 0.98 | [35] 0.93 | [36] 0.986 | [37] 0.982 | [38] 0.991 | [39] 0.972 | [40] 0.988 | [41] 1.01 | [42] 0.951 | [43] 0.968 | [44] 0.956 | [45] 0.97 | [46] 0.987 | [47] 0.987 | [48] 0.989 | [49] 0.995 | [50] 0.984 | [51] 0.991 | [52] 0.998 | [53] 0.987 | [54] 0.992 | [55] 0.998 | [56] 0.985 | [57] 0.96 | [58] 0.977 | [59] 1.01 | [60] 0.934 | [61] 0.992 | [62] 0.98 | [63] 0.956 | [64] 0.963 | [65] 0.994 | [66] 0.921 | [67] 0.998 | [68] 0.98 | [69] 0.981 | [70] 0.986 | [71] 0.997

CCCc1c(C(=O)NNc2cccc(Cl)c2)cnn1-c1ccccc1
inactive: [1] 0.984 | [2] 0.974 | [3] 0.987 | [4] 0.982 | [5] 0.976 | [6] 0.974 | [7] 0.995 | [8] 0.978 | [9] 0.988 | [10] 0.993 | [11] 0.944 | [12] 0.983 | [13] 0.986 | [14] 0.98 | [15] 0.954 | [16] 0.917 | [17] 0.957 | [18] 0.986 | [19] 0.98 | [20] 0.987 | [21] 0.937 | [22] 0.981 | [23] 0.925 | [24] 1 | [25] 0.957 | [26] 0.963 | [27] 0.963 | [28] 1 | [29] 0.933 | [30] 0.992 | [31] 0.968 | [32] 0.917 | [33] 0.937 | [34] 0.986 | [35] 0.911 | [36] 1.02 | [37] 0.968 | [38] 0.947 | [39] 0.924 | [40] 0.988 | [41] 0.987 | [42] 0.864 | [43] 0.936 | [44] 0.917 | [45] 0.927 | [46] 0.979 | [47] 0.948 | [48] 0.987 | [49] 0.996 | [50] 0.927 | [51] 0.983 | [52] 0.98 | [53] 0.983 | [54] 0.976 | [55] 0.935 | [56] 0.985 | [57] 0.897 | [58] 0.963 | [59] 1.01 | [60] 0.898 | [61] 0.981 | [62] 0.963 | [63] 0.94 | [64] 0.924 | [65] 0.973 | [66] 0.892 | [67] 0.982 | [68] 0.959 | [69] 0.965 | [70] 0.971 | [71] 0.988
